This is an account of results in ChEMBL document CHEMBL3988442, “University of Dundee, Small-Polar-MMV Screening Library” (2021).

For some of these results: Measured potencies and affinities stand elsewhere.

What all share (design): scale not given: direction of the effect not stated beside the values
The target in assay [1] is Protein translocase subunit SecA (Escherichia coli (strain K12)) (UniProt P10408). The assay can be described thus: Assay to Identify E. coli SecA ATPase Inhibitors. Format: functional. The following applies: 30 µM.
Sequence of Protein translocase subunit SecA (Escherichia coli (strain K12)) (P10408 whole entry): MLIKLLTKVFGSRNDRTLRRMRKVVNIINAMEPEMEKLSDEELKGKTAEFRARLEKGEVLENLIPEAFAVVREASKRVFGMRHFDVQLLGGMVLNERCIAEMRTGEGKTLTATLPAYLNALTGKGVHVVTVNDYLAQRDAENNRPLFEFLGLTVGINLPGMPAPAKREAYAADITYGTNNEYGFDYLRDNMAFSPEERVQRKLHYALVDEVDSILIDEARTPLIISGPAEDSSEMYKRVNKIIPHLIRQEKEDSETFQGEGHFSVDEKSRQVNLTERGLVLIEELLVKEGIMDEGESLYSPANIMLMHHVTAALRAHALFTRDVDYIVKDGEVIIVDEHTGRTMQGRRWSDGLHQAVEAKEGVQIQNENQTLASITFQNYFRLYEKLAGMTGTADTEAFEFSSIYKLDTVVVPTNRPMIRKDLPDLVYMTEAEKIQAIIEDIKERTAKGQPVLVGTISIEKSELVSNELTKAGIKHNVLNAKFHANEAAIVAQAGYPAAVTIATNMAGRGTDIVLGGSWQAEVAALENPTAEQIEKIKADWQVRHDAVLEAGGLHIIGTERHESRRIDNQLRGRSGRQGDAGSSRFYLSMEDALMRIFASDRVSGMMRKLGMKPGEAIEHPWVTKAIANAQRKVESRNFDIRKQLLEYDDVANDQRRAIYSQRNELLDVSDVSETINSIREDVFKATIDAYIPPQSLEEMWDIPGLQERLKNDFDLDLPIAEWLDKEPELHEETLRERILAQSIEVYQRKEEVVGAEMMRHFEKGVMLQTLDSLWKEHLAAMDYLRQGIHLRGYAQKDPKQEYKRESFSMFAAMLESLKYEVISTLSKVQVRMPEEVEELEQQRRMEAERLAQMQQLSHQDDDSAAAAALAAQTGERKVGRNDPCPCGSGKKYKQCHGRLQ
Assay [2] has as its target T1, Ubiquitin-activating enzyme e1, putative (Leishmania donovani (strain BPK282A1)) (UniProt E9BSI1).
T1 sequence (whole entry): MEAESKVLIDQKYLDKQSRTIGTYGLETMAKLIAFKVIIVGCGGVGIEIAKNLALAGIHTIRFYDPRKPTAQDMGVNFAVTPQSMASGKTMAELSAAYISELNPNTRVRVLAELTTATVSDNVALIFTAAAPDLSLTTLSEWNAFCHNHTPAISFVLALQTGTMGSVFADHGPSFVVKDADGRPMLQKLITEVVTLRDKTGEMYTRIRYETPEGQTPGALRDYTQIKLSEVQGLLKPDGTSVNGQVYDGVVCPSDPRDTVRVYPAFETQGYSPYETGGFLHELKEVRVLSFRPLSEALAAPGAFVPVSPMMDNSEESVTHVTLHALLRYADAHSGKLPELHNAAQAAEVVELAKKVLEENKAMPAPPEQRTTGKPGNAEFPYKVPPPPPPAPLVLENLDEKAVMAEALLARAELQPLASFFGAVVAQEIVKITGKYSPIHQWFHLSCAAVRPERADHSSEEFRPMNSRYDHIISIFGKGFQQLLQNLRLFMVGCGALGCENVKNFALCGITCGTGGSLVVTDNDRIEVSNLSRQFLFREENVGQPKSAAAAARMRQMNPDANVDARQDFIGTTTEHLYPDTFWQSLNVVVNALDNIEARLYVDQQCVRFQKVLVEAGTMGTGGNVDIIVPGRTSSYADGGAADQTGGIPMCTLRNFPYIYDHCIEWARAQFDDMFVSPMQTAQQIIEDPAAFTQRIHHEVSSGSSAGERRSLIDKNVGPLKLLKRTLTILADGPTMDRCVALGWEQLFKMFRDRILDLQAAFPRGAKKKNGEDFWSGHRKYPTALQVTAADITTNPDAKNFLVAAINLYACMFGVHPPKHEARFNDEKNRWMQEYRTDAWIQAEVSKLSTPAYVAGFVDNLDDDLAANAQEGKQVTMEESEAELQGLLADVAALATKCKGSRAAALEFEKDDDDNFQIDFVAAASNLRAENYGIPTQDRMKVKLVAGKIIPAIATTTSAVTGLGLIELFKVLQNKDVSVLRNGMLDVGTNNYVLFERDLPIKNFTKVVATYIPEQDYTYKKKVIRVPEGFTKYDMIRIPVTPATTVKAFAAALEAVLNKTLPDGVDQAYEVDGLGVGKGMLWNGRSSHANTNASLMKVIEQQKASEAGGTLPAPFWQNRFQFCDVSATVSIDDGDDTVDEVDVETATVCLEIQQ
The assay can be described thus: Leishmania donovani Ubiquitin Activating Enzyme (LdE1). The following applies: 30 µM. Format: functional.

For assay [3], the target named is AMP-activated protein kinase, AMPK (Homo sapiens) (UniProt P54646+O43741+P54619+Q9UGJ0+Q9Y478+Q13131+Q9UGI9). Put plainly: AMP-dependent Kinase enzyme assay. An in vitro enzyme assay that detects ADP turnover that is directly proportional to AMPK activity. This uses naive AMPK that is activated during the assay with MK-8722. Format: functional. Particulars: 30 µM.

The target of assay [4] is Sialic acid-binding Ig-like lectin 9 (Homo sapiens) (UniProt Q9Y336). The assay can be described thus: Hs-Siglec9 ALPHAscreen SOP 20170721. The following applies: 10 µM. Background: Alpha assays give light when donor and acceptor beads are brought close together.
Sequence of Sialic acid-binding Ig-like lectin 9 (Homo sapiens) (Q9Y336 whole entry): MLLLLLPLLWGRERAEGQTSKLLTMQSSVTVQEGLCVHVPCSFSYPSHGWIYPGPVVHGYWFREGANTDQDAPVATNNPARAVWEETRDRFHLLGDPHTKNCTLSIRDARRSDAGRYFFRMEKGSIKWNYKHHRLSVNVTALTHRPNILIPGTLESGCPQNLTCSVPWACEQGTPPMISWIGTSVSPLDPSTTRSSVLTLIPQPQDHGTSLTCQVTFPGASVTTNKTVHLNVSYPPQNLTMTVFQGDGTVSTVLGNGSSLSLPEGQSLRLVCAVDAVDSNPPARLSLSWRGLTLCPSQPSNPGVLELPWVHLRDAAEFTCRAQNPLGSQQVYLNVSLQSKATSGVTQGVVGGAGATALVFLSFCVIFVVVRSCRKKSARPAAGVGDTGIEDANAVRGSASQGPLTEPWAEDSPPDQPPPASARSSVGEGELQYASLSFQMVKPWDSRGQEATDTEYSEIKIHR
The next assay concerns Trypanosoma cruzi. Put plainly: Trypanosoma cruzi phosphomannomutase and mannose-1-phosphate guanylyltransferase assay. The class given is functional. The following applies: 10 µM.
The target of assay [5] is T2, Arginase-2, mitochondrial (Homo sapiens) (UniProt P78540).
T2 sequence (whole entry): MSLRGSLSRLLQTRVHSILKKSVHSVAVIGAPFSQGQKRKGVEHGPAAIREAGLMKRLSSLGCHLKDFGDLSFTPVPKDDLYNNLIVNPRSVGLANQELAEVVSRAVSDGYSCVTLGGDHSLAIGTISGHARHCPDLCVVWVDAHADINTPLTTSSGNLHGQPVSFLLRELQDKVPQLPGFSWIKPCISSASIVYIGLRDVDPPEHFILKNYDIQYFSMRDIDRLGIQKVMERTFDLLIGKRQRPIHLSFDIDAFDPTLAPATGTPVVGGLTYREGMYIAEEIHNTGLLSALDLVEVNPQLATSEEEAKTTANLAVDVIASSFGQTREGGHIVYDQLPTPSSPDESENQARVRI
The assay can be described thus: in vitro enzyme assay to detect the production of urea directly proportional to the activity of Arginase II. Further: in the data most compounds retested in dose-response had high values. The following applies: 33.3 µM. The class given is functional.

Assay [6] deals with T3, Proteasome subunit beta (Trypanosoma cruzi) (UniProt O96673).
T3 sequence (whole entry): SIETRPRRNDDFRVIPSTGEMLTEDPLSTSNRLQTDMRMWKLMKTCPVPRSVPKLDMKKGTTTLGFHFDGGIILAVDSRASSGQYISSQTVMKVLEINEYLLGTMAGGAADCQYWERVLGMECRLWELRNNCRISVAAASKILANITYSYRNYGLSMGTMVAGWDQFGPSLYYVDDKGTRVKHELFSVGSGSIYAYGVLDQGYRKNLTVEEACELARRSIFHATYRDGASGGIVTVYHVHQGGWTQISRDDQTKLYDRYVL
The assay can be described thus: Trypanosoma cruzi proteasome chymotrypsin-like activity (TcProtChymo) assay. Further: in the data most compounds retested in dose-response had high values. The class given is functional. The following applies: 9.37 µM.

For the next assay, the species on record is Homo sapiens. The assay can be described thus: To identify inhibition of the IFN signalling (Jak-Stat) pathway via expression of an eGFP reporter gene under the control of an IFN-stimulated response element (ISRE) containing MxA promoter. The class given is functional. Particulars: 30 µM. (A reporter such as luciferase makes a cellular process visible.)

The target in assay [7] is T4, Tyrosyl-tRNA synthetase, putative (Trypanosoma cruzi (strain CL Brener)) (UniProt Q4DSP6).
T4 sequence (whole entry): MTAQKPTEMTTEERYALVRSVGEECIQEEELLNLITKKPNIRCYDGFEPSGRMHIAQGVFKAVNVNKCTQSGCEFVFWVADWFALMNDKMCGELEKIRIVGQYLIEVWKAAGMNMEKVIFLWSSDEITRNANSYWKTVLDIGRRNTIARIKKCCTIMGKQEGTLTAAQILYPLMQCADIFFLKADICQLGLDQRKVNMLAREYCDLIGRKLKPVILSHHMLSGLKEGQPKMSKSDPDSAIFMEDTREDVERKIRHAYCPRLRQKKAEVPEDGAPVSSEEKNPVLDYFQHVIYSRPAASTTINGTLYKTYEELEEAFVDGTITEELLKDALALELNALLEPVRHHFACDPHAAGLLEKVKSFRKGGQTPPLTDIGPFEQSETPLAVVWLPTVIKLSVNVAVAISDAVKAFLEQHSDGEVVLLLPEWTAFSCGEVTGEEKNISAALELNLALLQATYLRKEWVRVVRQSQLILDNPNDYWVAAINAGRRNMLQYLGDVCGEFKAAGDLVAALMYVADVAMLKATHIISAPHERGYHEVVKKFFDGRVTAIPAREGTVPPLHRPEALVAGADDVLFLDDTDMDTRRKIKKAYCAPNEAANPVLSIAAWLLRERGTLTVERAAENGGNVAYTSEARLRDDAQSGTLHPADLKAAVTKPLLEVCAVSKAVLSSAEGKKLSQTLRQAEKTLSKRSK
Put plainly: Trypanosoma cruzi tyrosyl tRNA synthetase (TcYRS) _High Tyrosine SOP. Further: in the data most compounds retested in dose-response had high values. Format: functional. The following applies: 30 µM.

In assay [8] the target is T4, Tyrosyl-tRNA synthetase, putative (Trypanosoma cruzi (strain CL Brener)). Put plainly: Trypanosoma cruzi tyrosyl tRNA synthetase (TcYRS) SOP. Format: functional. Particulars: 30 µM.
Assay [9] has as its target Chromo domain-containing protein 1 (Saccharomyces cerevisiae (strain ATCC 204508 / S288c) (Baker's yeast)) (UniProt P32657). Put plainly: ScCHD-1 Enzyme Inhibition Assay. Further: in the data most compounds retested in dose-response had high values. Particulars: 30 µM. The class given is functional.

Sequence of Chromo domain-containing protein 1 (Saccharomyces cerevisiae (strain ATCC 204508 / S288c) (Baker's yeast)) (P32657 whole entry, the tested form may be a part): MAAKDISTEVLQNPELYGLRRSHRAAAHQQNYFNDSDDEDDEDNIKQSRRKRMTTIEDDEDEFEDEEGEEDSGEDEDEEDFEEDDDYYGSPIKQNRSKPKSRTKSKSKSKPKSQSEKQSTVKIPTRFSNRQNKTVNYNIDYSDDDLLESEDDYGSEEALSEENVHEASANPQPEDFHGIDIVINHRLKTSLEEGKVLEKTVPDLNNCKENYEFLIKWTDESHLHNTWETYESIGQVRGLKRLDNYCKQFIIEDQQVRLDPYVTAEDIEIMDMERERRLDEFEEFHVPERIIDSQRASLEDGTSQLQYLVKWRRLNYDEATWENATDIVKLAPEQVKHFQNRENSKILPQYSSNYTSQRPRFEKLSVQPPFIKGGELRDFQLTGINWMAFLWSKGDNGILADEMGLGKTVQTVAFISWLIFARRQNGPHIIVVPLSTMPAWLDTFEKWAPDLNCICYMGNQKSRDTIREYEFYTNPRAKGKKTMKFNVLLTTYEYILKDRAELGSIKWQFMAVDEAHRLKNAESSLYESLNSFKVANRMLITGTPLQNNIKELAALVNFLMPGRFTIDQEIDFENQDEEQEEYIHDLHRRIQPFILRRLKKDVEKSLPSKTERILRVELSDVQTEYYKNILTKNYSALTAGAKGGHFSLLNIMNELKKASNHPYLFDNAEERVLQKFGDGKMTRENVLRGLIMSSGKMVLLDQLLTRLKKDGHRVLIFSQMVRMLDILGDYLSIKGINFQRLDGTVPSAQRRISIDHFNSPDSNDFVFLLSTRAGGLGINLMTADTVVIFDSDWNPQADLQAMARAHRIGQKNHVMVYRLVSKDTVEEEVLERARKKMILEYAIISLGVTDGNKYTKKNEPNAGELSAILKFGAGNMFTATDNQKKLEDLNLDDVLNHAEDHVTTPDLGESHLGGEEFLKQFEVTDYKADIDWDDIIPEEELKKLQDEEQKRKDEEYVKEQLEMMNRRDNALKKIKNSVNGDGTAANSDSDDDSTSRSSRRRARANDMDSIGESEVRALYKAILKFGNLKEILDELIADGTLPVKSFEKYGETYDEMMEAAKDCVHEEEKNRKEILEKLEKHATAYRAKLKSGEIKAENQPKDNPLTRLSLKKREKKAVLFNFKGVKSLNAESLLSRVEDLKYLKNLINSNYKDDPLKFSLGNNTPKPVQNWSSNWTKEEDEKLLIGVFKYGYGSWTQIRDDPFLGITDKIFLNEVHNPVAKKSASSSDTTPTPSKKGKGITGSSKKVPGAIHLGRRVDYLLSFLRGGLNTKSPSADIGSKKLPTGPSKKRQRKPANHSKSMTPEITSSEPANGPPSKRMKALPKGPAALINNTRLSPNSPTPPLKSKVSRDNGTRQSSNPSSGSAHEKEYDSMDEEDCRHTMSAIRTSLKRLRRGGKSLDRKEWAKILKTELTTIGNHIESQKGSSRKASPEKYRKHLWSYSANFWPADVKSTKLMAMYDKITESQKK

Consider `CC(NC(=O)Cn1cccn1)c1cccnc1` (stereo unspecified), for which the Percent Effect is -4.41% in [1]; 8% in [2]; -4.08% in assay [3]; 11% in [4]; 8.67% in the assay with Trypanosoma cruzi; 6.25% in assay [5]. The Percent Effect in assay [6] is 1.92%; in the assay filed under Homo sapiens, 10.3%; in assay [7], 3.83%; in assay [8], 13.6%; in [9], -3.89%.
With `Cc1n[nH]cc1CNc1ccc2c(c1)CN(C(=O)OC(C)(C)C)CC2`, the Percent Effect in [1] is -2.19%; in assay [2], 5.2%; in assay [3], -9.51%; in [4] it was 0.686%; with Trypanosoma cruzi, 2.26%; in assay [5] it was -8.28%. Also, the Percent Effect is 15.5% in assay [6]; 68.8% in the assay filed under Homo sapiens; 2.15% in assay [7]; 3.7% in assay [8]; -6.66% in assay [9].
Take `C[C@H](O)CNC(=O)c1cnc(-c2ccccc2)nc1O`: the Percent Effect was -3.97% in assay [1]; 10.8% in assay [2]; -6.61% in assay [3]; 24.9% in [4]; 4.83% with Trypanosoma cruzi; 19.1% in [5]. In addition, the Percent Effect is 11.7% in assay [6]; -5.82% in the assay filed under Homo sapiens; 2.65% in assay [7]; 17.1% in assay [8]; -9.28% in [9].
Regarding `CS(=O)(=O)NCCCNC(=O)c1cccc(-n2cccc2)c1`, the Percent Effect in assay [1] was -5.41%; in assay [2], 15.8%; in assay [3], 0.491%; in [4] it was -5%; in the assay with Trypanosoma cruzi it was 2.04%; in [5], 1.18%. Also, the Percent Effect in assay [6] is 15.8%; in the assay listed under Homo sapiens, 1.58%; in [7], 1.06%; in assay [8], 13%; in assay [9], -6.62%.
As for `O=C(CCCOc1ccc(F)cc1F)N1CCCC1Cn1cccn1` (stereo unspecified), the Percent Effect in assay [1] was -7.68%; in assay [2] it was 15.8%; in [3] it was -5.85%; in assay [4] it was 17.7%; in the assay with Trypanosoma cruzi, 4.01%; in assay [5], 1.8%. Further, the Percent Effect in assay [6] was 8.38%; in the assay filed under Homo sapiens, 9.96%; in [7], 5.42%; in assay [8], 16.1%; in assay [9], -6.65%.
For the compound `CCOc1ccccc1C(CC(=O)Nc1ccc(C)cn1)NC(C)=O` (stereo unspecified), the Percent Effect in assay [1] is -3.17%; in assay [2], 10.5%; in [3], 7.35%; in assay [4], 5.85%; in the assay on Trypanosoma cruzi, 6.77%; in assay [5], 1.15%. For the same compound, the Percent Effect in [6] was 4.34%; in the assay listed under Homo sapiens it was 4.19%; in assay [7], 8.33%; in assay [8], 17.1%; in assay [9], -15.3%.
Regarding `CC(C)NC(=O)[C@@H]1C[C@H](N)CN1C(=O)c1cc2ccccc2[nH]c1=O`, the Percent Effect was -3.02% in [1]; 20.8% in assay [2]; -9.81% in assay [3]; 9.13% in assay [4]; 4.76% in the assay on Trypanosoma cruzi; 4.86% in assay [5]. Also, the Percent Effect in assay [6] was 12.3%; in the assay filed under Homo sapiens, -0.74%; in [7] it was 8.42%; in assay [8], 15.4%; in assay [9], -6.54%.
`Cc1cnn(CC2CN(Cc3cccc(OCC(N)=O)c3)CCO2)c1` (stereo unspecified): the Percent Effect in assay [1] was -3.33%; in [2] it was -5.2%; in assay [3], 0.653%; in [4] it was 4.26%; in the assay with Trypanosoma cruzi, -7.3%; in [5], 5.34%. The Percent Effect in [6] was -2.53%; in the assay listed under Homo sapiens, 23.4%; in [7], 3.88%; in assay [8], -2.44%; in assay [9], 1.45%.
Consider `CN(C)Cc1nnc(C2CCN(C(=O)CCc3cccs3)CC2)n1C`, for which the Percent Effect was -3.21% in assay [1]; 13.5% in assay [2]; -7.22% in assay [3]; 25.4% in assay [4]; 4.83% in the assay on Trypanosoma cruzi; 1.43% in assay [5]. Further, the Percent Effect in [6] turned out to be 12.1%; in the assay filed under Homo sapiens it was 5.64%; in assay [7] it was 6.88%; in [8] it was 14.6%; in assay [9], 72.9%.
In the case of `COc1cccc(OCC2CCCN(C(=O)c3cnc(C)nc3O)C2)c1` (stereo unspecified), the Percent Effect in assay [1] is 0.517%; in assay [2], 8.11%; in [3], -1.51%; in assay [4] it was 13.5%; with Trypanosoma cruzi, 5.02%; in assay [5] it was 11.9%. The Percent Effect in assay [6] was 7.24%; in the assay listed under Homo sapiens it was -19%; in [7] it was 7.94%; in assay [8] it was 17.1%; in assay [9], -2.95%.
In the case of `C[C@@H]1C[C@@H]2CCN(C(=O)c3cnccn3)C[C@H]2O1`, the Percent Effect in assay [1] was -2.4%; in [2], -2.7%; in [3] it was 5.23%; in assay [4] it was -2.15%; in the assay on Trypanosoma cruzi, -1.95%; in assay [5], 0.417%. The Percent Effect is -0.592% in [6]; 3.34% in the assay filed under Homo sapiens; 1.98% in assay [7]; -3.66% in assay [8]; -0.0529% in [9].
